SMILES strings stand for the structures. This is part of a sample that, as a whole, favours compounds with a hit. Of some 83,000 tested, about 20% had one in any assay.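 Results are percent growth after 48 hours of single-concentration exposure. 100 means growth as in untreated cells, lower positive values show inhibition; negative values down to -100 show cell death.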 Unmarked numbers belong to inactive results. Active and inactive are the calls of the source. The calls were made as follows: active = growth percent below 10; inactive = the rest.

For the experiment, the system named is RXF 393 renal. Description: NCI-60 one-dose screen, 48 h (100 = growth as untreated, 0 = no growth, -100 = all killed). As to conditions: 10 µM unless noted.
For the molecule `CC(=O)O[C@H]1CC[C@@]2(C)C(=CC[C@H]3[C@@H]4C[C@@H](N5CC5)[C@H](C(C)=O)[C@@]4(C)CC[C@@H]32)C1`, the growth is 103%.
For the molecule `CC(=O)O[C@H]1C(=O)[C@@]2(C)[C@H]([C@H](OC(=O)c3ccccc3)[C@]3(O)C[C@H](OC(=O)[C@H](OC(=O)OC[C@H]4COC(C)(C)O4)[C@@H](NC(=O)c4ccccc4)c4ccccc4)C(C)=C1C3(C)C)[C@]1(OC(C)=O)CO[C@@H]1C[C@@H]2O`, the growth was -7.11% (active).
The result for `COC(=O)N[C@H]1CCc2c(Br)c(OC)c(OC)c(OC)c2-c2ccc(SC)c(=O)cc21` reads 16.8%; that for `CC[C@H](C)[C@H](NC(=O)c1ccccn1)C(=O)N(C)[C@H](C[C@@H](OC(C)=O)c1nc(C(=O)N[C@@H](Cc2ccccc2)C[C@H](C)C(=O)OC)cs1)C(C)C`, -11.2% (active); that for `Cc1cc(N(CCCl)CCCl)ccc1C=Nc1ccc(-c2csc(Cc3ccccc3)n2)cc1`, 83.8%.
`COC(=O)[C@]12CCC(C)(C)C[C@H]1[C@H]1C(=O)C[C@@H]3[C@@]4(C)C[C@@]5(CC(C)(C)[C@@H]4CC[C@@]3(C)[C@]1(C)CC2)OO[C@@](C)(C(F)(F)F)O5`: the growth is 95.3%.
On to `CN1CCC(c2c[nH]c3ccccc23)C1` (configuration not stated), for which the growth is 128%.
For `CCC[CH2][Sn]([CH2]CCC)([CH2]CCC)[O]c1ccc(Cl)cc1Cl`, the growth is -96.2% (active).
Take `COC(=O)[C@H](C[C@H](Cc1ccccc1)NC(=O)c1csc([C@@H](C[C@H](C(C)C)N(C)C(=O)[C@@H](NC(=O)[C@H]2CCCCN2C)C(C)C)OC(C)=O)n1)NC(=O)OCc1ccccc1`: the growth was 20.4% [8.5 µM].
As for `C[n+]1c(/C=C/c2ccc(N(CCCl)CCCl)cc2)sc2ccccc21`, the growth was 85.6%.
In the case of `CC[C@H](C)[C@H](NC(=O)C12C3C4C1C1C2C3C41NC(C)=O)C(=O)N(C)[C@H](C[C@@H](OC(C)=O)c1nc(C(=O)N[C@@H](Cc2ccccc2)C[C@H](C)C(=O)OC)cs1)C(C)C` (some centres not stated), the growth is 41.9%.
Turning to `CCCCCN(CCCCC)CC(O)c1cc(Cl)ccc1OC` (configuration not stated), the growth is 30.7%.
Regarding `C#Cc1ccc2c(c1)C(c1ccccc1)=NCC(=O)N2C`, the growth was 83.8%.
On to `CCOC(=O)CCN(C)C1=Nc2ccc(Cl)cc2C(c2ccccc2)=[N+]([O-])C1`, for which the growth was 105%.
For `COC(=O)[C@@H](C)C[C@H](Cc1ccccc1)NC(=O)c1csc([C@@H](C[C@H](C(C)C)N(C)C(=O)[C@@H](NC(=O)CN(C)C)C2CC2)OC(C)=O)n1`, the growth was 37.6%.
Take `COc1cc2c(c(OC)c1OC)-c1ccc([O-])c(=O)cc1[C@@H](NC(C)=O)CC2.COc1cc2c(c(OC)c1OC)-c1ccc([O-])c(=O)cc1[C@@H](NC(C)=O)CC2.[Cu+2]`: the growth is 13.4%.
Regarding `COc1ccc(/C=C\c2cc(OC)c(OC)c(OC)c2)c(NS(=O)(=O)c2ccc(C)cc2)c1O`, the growth is 32.5%.
Regarding `C=C(C)[C@@]12OC3(/C=C/C=C/CCCCC)O[C@@H]1[C@@H]1[C@@H]4O[C@]4(CO)[C@@H](O)[C@]4(O)C(=O)C(C)=C[C@H]4[C@@]1(O3)[C@H](C)[C@H]2OC(=O)c1ccccc1`, the growth is 71%.
Regarding `CC(C)CCC1(CCCl)C(=O)NC(=O)NC1=O`, the growth was 98.1%.
The result for `C[C@@]1(CCCCCCCCCc2ccc(O)cc2)C[C@]2(C)OC(=O)C[C@@H]2OO1` reads 120%; that for `COC(=O)[C@@H](C)C[C@H](Cc1ccccc1)NC(=O)c1nc([C@@H](C[C@H](C(C)C)N(C)C(=O)[C@@H](NC(=O)[C@H]2CCCN2C)C(C)C)OC(C)=O)sc1C`, 39%.
The result for `CCOP(=O)(NC[C@H]1O[C@](O)(CO)[C@@H](O)[C@@H]1O)OCC` reads 96.4%; that for `O=C1CN=C(c2ccc(Cl)cc2)c2sccc2N1`, 100%; that for `COP(=O)(OC)C(O)c1ccc(Cl)cc1` (configuration not stated), 108%.
Turning to `CNC(=O)Oc1ccc(N(C)C)cc1C(C)C`, the growth was 73.8%.
On to `CO[C@H](C(=O)O)[C@@H]1Cc2cc3cc(OC4CC(OC5CC(O)C(O)C(C)O5)C(O)C(C)O4)c(C)c(O)c3c(O)c2C(=O)[C@H]1OC1CC(OC2CC(OC3CC(C)(O)C(O)C(C)O3)C(O)C(C)O2)C(O)C(C)O1` (some centres not stated), for which the growth is -57.1% (active).
On to `CCOC(=O)N[C@H]1CCc2c(Br)c(OC)c(OC)c(OC)c2-c2ccc(SC)c(=O)cc21`, for which the growth was 12.8%.
